Reference: PubChem BioAssay (NCI)
The panel holds about 83,000 compounds, 20% with a hit somewhere; the sample as a whole holds those more often.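 Testing used 96-well plates and a 48-hour single-concentration exposure. Example: -40 means 40% of the starting cells died.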 A number with no mark means an inactive call. Activity calls are given as the source filed them. The calls were made as follows: active = growth percent below 10; inactive = the rest.

Test system: HL-60(TB) leukemia
Experiment: NCI-60 one-dose screen, 48 h (100 = growth as untreated, 0 = no growth, -100 = all killed)
Settings: 10 µM unless noted

Structure (SMILES)	growth
C/C=C/[C@@H]1C=C[C@@H]2C[C@H](C)CC[C@H]2[C@]1(C)/C(O)=C1/C(=O)[C@H](CO)N(C)C1=O	62.7%
C#Cc1nc(C2=C(C)C(OC(C)=O)/C(=N/OC(C)=O)C2)cs1 (stereo not drawn)	-43.9% (active)
COc1cc(-c2nc(-c3ccccc3)[nH]c2-c2ccnc(NCCCNS(=O)(=O)c3cccc(F)c3)n2)ccc1Cl	55.1%
C=C(C)[C@@H]1CC[C@]2(C(=O)N3CCN(C)CC3)CC[C@]3(C)[C@H](CC[C@@H]4[C@@]5(C)CC[C@H](OP(=O)(OCC)OCC)C(C)(C)[C@@H]5CC[C@]43C)[C@@H]12	42.2%
O=C1CC2(CCOCC2)Oc2ncccc21	13.3%
COC(=O)c1cccc(NC2=CC(=O)C(C)=C(C)C2=O)c1	42%
O=C(CCCCCCN1CC(=O)N2[C@@H](c3ccccc3)c3[nH]c4ccccc4c3C[C@H]2C1=O)NO	28.5%
COc1cc(Cn2cc3c(c2)-c2onc(CN4CCCC4)c2CC3)cc(OC)c1OC	99%
O=C(/C=C/c1cccc(O)c1)c1ccc(O)cc1	72.3%
CC1CCN(CC(=O)Nn2c(COc3ccccc3)nc3ccccc3c2=O)CC1	80.3%
C#Cc1nc(C2=C(C)C(OC(=O)CCC(=O)O)CC2)cs1 (stereo not drawn)	101%
Cc1nn(-c2ccc(Cl)cc2)c(C)c1N=Nc1ccc2oc(=O)ccc2c1	93.5%
N#Cc1cccc(CN2CCC3=C(C2)C(=O)N(Cc2ccc(Cl)cc2)C2=NCCCN23)c1	11.7%
COc1ccc2[nH]cc(-c3csc4nc(-c5ccccc5)cn34)c2c1	13.9%
COc1ccc(Cn2cc3c(c2-c2cc(OC)c(OC)c(OC)c2)CCc2c(CN4CCCC4)noc2-3)cc1	3.57% (active)
O=C1CCC(N2C(=O)c3ccc(NS(=O)(=O)c4ccccc4OC(F)(F)F)cc3C2=O)C(=O)N1 (stereo not drawn)	-20.1% (active)
CCN1CCN(c2cc(C(=O)Nc3nc4ccc(Oc5ccnc(C(=O)NC)c5)cc4s3)cc(C(F)(F)F)c2)CC1	18.7%
Clc1ccc2c(NCCCN3CCOCC3)c3oc4ccccc4c3nc2c1	37.9%
Cn1cc(-c2nc(N)nnc2-c2c[nH]c3ccc(Br)cc23)c2cc(Br)ccc21	3.35% (active)
CC(C)C(=O)Nc1ccc(-c2nc(-c3cccc(O)c3)c(-c3ccnc(Br)c3)[nH]2)cc1	-40.4% (active)
CCC(CC)N1C(=O)/C(=c2\sc3n(c2=O)NC2C(N=3)N(CC)C(=O)N2CC)c2ccccc21 (stereo not drawn)	26.5%
COc1ccc(/C=N/NC(=O)c2[nH]c3ccc(Br)cc3c2-c2ccccc2)o1	-20.2% (active)
CN1CCN(Cc2ccc(/C=N/Nc3ccnc4cc(Cl)ccc34)cc2)CC1	72.4%
O=C1c2c(c3c4cccnc4[nH]c3c3ccc4ccccc4c23)C(=O)N1CCN1CCNCC1	64.2%
CN1CCN(Cc2ccc(NC(=O)c3cncc(C#Cc4cnn5cccnc45)c3)cc2C(F)(F)F)CC1	-19% (active)
N#Cc1nc(-c2ccccc2)oc1N1CC[C@@H](CO)C1	90.6%

Structure (SMILES)	growth
COc1ccc(/C=N/NC(=O)CSc2nc(-c3cnccn3)cc(-c3cccs3)c2C#N)cc1	93.8%
COc1cc(/C=N\NC(=O)c2ccc3nc(-c4ccc(Br)cc4)[nH]c3c2)cc(OC)c1OC	27%
CCOC(=O)C1=C(C)NC(C)=C(C(=O)OCc2ccccc2)C1c1cccc(C#N)c1 (stereo not drawn)	16.1%
O=C(CCCCCCN1CC(=O)N2[C@@H](c3cccs3)c3[nH]c4ccccc4c3C[C@H]2C1=O)NO	100%
CN(C)CCn1c2ccc(N)cc2c2nc3ccccc3nc21	12%
Cn1ncc2ncc(-c3ccc4ncc(C#N)c(N5CCc6cc(F)c(Cl)cc65)c4c3)cc21	26.7%
COc1cc(O)c2c(c1)/C=C/C[C@H](O)[C@H](O)C(=O)/C=C\C[C@H](C)OC2=O	-9.6% (active)
C=CCSc1ccc2c(c1)C(N1CCNCC1)=Nc1ccccc1O2	25.6% [8.25 µM]
O=C1[C@@H]2Cc3c([nH]c4ccccc34)[C@H](c3ccc(Cl)cc3)N2C(=O)CN1C1CCN(Cc2ccccc2)CC1	17.6%
Cc1ccc(/C=C/CC(=O)Nc2ccc(C(=O)Nc3ccc(F)cc3N)nc2)cn1	-19.6% (active)
CCOC(=O)Nc1ccc(-c2nc(-c3cccc(O)c3)c(-c3ccnc(Br)c3)[nH]2)cc1	-11.1% (active)
O=C(CCCCCCNC(=O)C(O)(O)C(F)(F)F)Nc1ncc(-c2ccccc2)s1	11.2%
C#C[C@]1(O)CC[C@H]2[C@@H]3CC=C4c5sc(Nc6ncccc6C)nc5CC[C@]4(C)[C@H]3CC[C@@]21C	-29.6% (active)
CCOc1cccc(-c2nc3sccn3c2-c2ccnc(S(C)(=O)=O)n2)c1	36.9%
COc1cc(C2=NN(C(C)=O)C(c3ccc(N4CCOCC4)cc3)C2)cc(OC)c1OC (stereo not drawn)	105%
COC(=O)c1ccc(NC2=C(Cl)C(=O)C(C)=C(C)C2=O)cc1	41.3%
C[C@@H](Nc1c(C#N)cnc2ccc(-c3cnc(Cl)c(NS(C)(=O)=O)c3)cc12)c1ccccc1	-28.4% (active)
CCN(CC)c1ccc(/C=N/NC(=O)c2ccc(S(N)(=O)=O)cc2)c(O)c1	1.26% (active)
Cn1c2ccc(Br)cc2c2c3c(c4c5cc(F)ccc5oc4c21)C(=O)N(O)C3=O	99.6%
COC(=O)c1c(C(=O)OC)c2n(CC(=O)Nc3cccc4cccnc34)c3ccccc3n2c1C(=O)c1ccc(C)cc1	99.2%
N#C/C(=C\c1ccc(-c2ccc(Cl)c(Cl)c2)o1)C(=O)Nc1ncc(Cc2ccc(Cl)cc2)s1	51.5%
CCOC(=O)c1c(NC(=O)c2ccccc2C(F)(F)F)sc2c1CCC(=O)C2	33.4%
CN(C)CCNC(=O)c1ccc(-c2nc3ccc4[nH]ncc4c3c3c2COCC3)cc1	-32.6% (active)
N#Cc1cnc2ccc(-c3cnc(N)nc3)cc2c1N1CCc2cc(F)c(Cl)cc21	-11.7% (active)
CCOC(=O)c1c(NC(=O)c2ccc(C(C)(C)C)cc2)sc2cc(OCCN3CCCCC3)ccc12	27.1%
C/C(=N\NC(=O)CSc1nc2sc3c(c2c(=O)n1-c1ccccc1)CCC(C)C3)c1ccc(Cl)cc1 (stereo not drawn)	3.75% (active)

Structure (SMILES)	growth
CC(=O)O[C@@H]1C(=O)N(c2cnccn2)[C@H]1c1ccccc1[N+](=O)[O-]	-30.4% (active)
Cn1cc(-c2nnc(N)nc2-c2c[nH]c3ccc(F)cc23)c2cc(F)ccc21	61.7%
CCN(CC)S(=O)(=O)c1ccc(-c2nc(C(Cl)Cl)nc3cc(-c4ccc(F)cc4)nn23)cc1	4.64% (active)
CC1CCc2c(sc3nc(SCC(=O)N/N=C/c4ccc(Cl)cc4)n(-c4ccccc4)c(=O)c23)C1 (stereo not drawn)	107%
N#Cc1cccc(CN2CCc3ncn(Cc4ccc(Cl)cc4)c(=O)c3C2)c1	13.5%
O=C(Nc1ccccc1)Nc1nc2ccc([N+](=O)[O-])cc2s1	-35.9% (active)
Fc1cc(F)cc(NNC(=S)c2ccccc2)c1	30.5%
COc1ccc(C2C(C#N)=C(/N=C/c3ccc(Cl)cc3)Oc3c2sc2c(C)cccc32)cc1 (stereo not drawn)	4.04% (active)
Cc1[nH]nc2ncc(C#Cc3cncc(C(=O)Nc4ccc(CN5CCN(C)CC5)c(C(F)(F)F)c4)c3)cc12	13.6%
NC(=O)c1c(NC(=O)c2ccc(F)cc2F)sc2c1CCC(=O)C2	34.1%
Nc1ncc(-c2ccc3ncnc(N4CCc5cc(F)c(Cl)cc54)c3c2)cn1	7.66% (active)
ClC(Cl)c1nc(-c2cccs2)n2nc(-c3ccccc3)cc2n1	0.604% (active)
CCNC(=O)N1CCc2cc(OC)c(OCCc3ccc(OC)cc3)cc2C1c1ccc(Cl)cc1C (stereo not drawn)	12.2%
Clc1ccc2[nH]cc(-c3nn4cc(-c5ccncc5)nc4s3)c2c1	89.8%
CCN(CC)CCN1C(=O)c2c(c3c4cc(Br)ccc4[nH]c3c3ccc4ccccc4c23)C1=O	-35% (active)
COc1cc(OC)c(S(N)(=O)=O)cc1C(=O)/C=C/c1ccc(C)cc1	6.73% (active)
C#CCOc1ccc(/C=N/Nc2nc(-c3cc(Cl)ccc3Cl)cs2)cc1	91%
Brc1ccccc1/C=N/Nc1nc(N/N=C/c2ccccc2Br)nc(N2CCOCC2)n1	80.5%
COc1ccc2sc(NC(=O)CCCCCCNC(=O)C(O)(O)C(F)(F)F)nc2c1	11.8%
COc1ccc(Cn2cc3c(c2-c2cc(OC)c(OC)c(OC)c2)CCCc2cnoc2-3)cc1	-5.47% (active)
CCN1C(=O)N(CC)C2SC(N/N=C/C=C/c3ccccc3OC)=NC21 (stereo not drawn)	-9.85% (active)
C=C(C=O)[C@@H]1CC[C@]2(CO)CC[C@]3(C)[C@H](CC[C@@H]4[C@@]5(C)CCCNC(C)(C)[C@@H]5CC[C@]43C)[C@@H]12	-10.2% (active)
C#C[C@]1(O)CC[C@H]2[C@@H]3CC=C4c5sc(-c6ccc7c(c6)OCO7)nc5CC[C@]4(C)[C@H]3CC[C@@]21C	46.8%
N#Cc1cccc(CN2CCC3=C(C2)C(=O)N(Cc2ccc(Cl)cc2)C2=NCCN23)c1	16.2%
N/C(=N\OC(=O)CSc1nc2ccccc2s1)c1ccc(Cl)cc1	108%
O=[N+]([O-])c1ccc(NC(=S)NNC(=S)Nc2ccc(Br)cc2)cc1	93.1%
